# Screening results (PubChem)
# Hits are enriched below; roughly 2.8% of the tested compounds scored in any of these assays.
# HIF activator: HIF pathway transcriptional activators, primary screen, cell-based, U2OS HRE-luciferase, luminescence; hit rate 0.32% among 300,000; activation, % at 7.5 µM (by protocol); AID 1910, 2009; U2OS HRE-luciferase reporter; normalized: DMSO 0%, desferrioxamine 100%;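 active = mean activation of at least 10% of the iron chelator positive control signal, with at least half of replicates also reaching 10%; inconclusive = mean and replicate majority disagree about reaching 10%; inactive = mean and most replicates under 10%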
# PolyA inh: polyadenylation inhibitors in yeast reporter cells, primary screen, luminescence, S. cerevisiae | S. cerevisiae SKY197-pL101 polyadenylation reporter, beta-gal luminescence; efflux-impaired pdr1/pdr3 knockout yeast; score 100 = 6 SD above DMSO | activity score, % at 12 µM | hit rate 0.02% among 300,000;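 active = lowest replicate activity score at least 50, where 100 means six control SD above control mean; inconclusive = lowest score under 50 but half or more replicates reach 50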;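 note: yeast exposed to compound for 9 h at 30 °C; higher score means more reporter readthrough which indicates perturbed polyadenylation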
# Platelet DG rel: inhibitors of platelet dense granule secretion, primary screen, cell-based, MLPCN, human platelets; hit rate 0.22% among 300,000; inhibition, %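 (compounds screened at 7.5 µM in platelet-rich plasma)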; AID 1663, 2009; human platelet-rich plasma, SFLLRN dense granule ATP release, luminescence;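 active = mean replicate score, as percent of positive control, at or above 50; inconclusive = mean below 50 but at least one replicate at or above 50; inactive = mean and every replicate below 50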
# p-CIP stab down: p/CIP-EGFP fusion destabilizers, primary screen, fluorescence, F442A cells. hit rate 0.01% among 290,000. decrease of EGFP signal, % at 10 µM. 16 h. Q05BA5;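 active = EGFP signal decrease of at least 30% at 10 µM or well 3 SD below plate mean, unless failing retest; inactive = the rest, including hits failing retest or dose response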
# Target sequence (Q05BA5 1-1403): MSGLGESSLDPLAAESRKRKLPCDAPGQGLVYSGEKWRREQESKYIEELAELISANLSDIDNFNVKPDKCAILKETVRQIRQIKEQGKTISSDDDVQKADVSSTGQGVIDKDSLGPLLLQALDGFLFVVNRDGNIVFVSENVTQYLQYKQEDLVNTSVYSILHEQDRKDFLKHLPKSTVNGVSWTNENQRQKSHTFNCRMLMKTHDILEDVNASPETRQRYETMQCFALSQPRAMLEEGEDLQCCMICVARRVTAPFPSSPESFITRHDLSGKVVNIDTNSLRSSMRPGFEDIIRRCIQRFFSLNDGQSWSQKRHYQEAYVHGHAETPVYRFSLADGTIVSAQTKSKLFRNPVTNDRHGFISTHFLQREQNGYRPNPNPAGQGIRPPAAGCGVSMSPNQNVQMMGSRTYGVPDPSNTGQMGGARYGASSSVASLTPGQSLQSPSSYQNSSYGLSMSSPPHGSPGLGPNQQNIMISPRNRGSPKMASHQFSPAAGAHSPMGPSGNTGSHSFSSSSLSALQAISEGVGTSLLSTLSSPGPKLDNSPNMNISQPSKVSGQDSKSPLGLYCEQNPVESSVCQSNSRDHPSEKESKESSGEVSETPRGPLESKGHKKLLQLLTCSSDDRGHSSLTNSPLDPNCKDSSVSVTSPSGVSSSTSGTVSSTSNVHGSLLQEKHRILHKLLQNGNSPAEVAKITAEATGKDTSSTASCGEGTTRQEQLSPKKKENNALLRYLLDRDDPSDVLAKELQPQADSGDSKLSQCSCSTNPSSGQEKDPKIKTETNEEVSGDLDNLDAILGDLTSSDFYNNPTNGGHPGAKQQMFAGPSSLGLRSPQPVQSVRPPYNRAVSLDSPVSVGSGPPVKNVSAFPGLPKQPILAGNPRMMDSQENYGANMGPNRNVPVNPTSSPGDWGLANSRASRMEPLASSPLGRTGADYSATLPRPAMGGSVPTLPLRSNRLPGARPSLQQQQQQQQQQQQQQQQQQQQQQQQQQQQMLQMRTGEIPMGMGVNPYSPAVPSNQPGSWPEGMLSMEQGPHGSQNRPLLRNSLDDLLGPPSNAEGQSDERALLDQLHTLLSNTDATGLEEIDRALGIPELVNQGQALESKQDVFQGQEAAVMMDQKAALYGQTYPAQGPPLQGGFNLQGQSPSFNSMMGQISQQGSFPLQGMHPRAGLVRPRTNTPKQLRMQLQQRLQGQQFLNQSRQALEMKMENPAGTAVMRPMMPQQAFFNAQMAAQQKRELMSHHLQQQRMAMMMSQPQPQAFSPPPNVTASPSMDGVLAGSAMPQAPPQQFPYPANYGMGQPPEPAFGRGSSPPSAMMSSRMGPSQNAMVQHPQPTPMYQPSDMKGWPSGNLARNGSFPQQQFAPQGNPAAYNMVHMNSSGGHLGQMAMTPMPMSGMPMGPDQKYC
# AHR act: AHR activators, primary screen, cell-based, luminescence, luciferase reporter, human. AHR-responsive luciferase reporter cells. activation, % at 5 µM. hit rate 2.5% among 320,000; in the data active = activation above about 47%;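 note: 0% = vehicle wells and 100% = reference agonist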
# An asterisk follows results filed as active; ? = inconclusive; nt = no result given.
SMILES,HIF activator,PolyA inh,Platelet DG rel,p-CIP stab down,AHR act
CCOC(=O)Cc1cc(-c2ccccc2)nc2ccc3ccccc3c12,-1,-18,2,-4,93*
COc1ccc(/C=N/NC(=O)c2ccc(COc3ccccc3Cl)o2)cc1,-14,-8,0,3,62*
O=c1oc2ccccc2c(Nc2cccc3ccccc23)c1[N+](=O)[O-],-2,-23,-1,6,44
N#CCCn1nc(-c2ccccc2)cc1Nc1ccccc1NC(=O)c1cccs1,0,-11,-4,3,49*
Cc1cc(Br)ccc1S(=O)(=O)n1ccnc1C,1,5,1,0,2
Cc1nn(-c2ccc(Cl)cc2)c(=O)c2c(C)noc12,-1,-5,-6,-11,78*
O=C(N/N=C\c1ccc(Cl)cc1Cl)c1sccc1-n1cccc1,0,-1,6,1,19
Cn1c(/C(C#N)=C(\O)c2ccc([N+](=O)[O-])cc2)nc2ccccc21,0,23,-3,-28,5
O=C(CCc1ccccc1)Nc1nncs1,0,-3,59*,7,6
Cc1cc(C)c2nc(/N=C(\N)NC(=O)Nc3ccccc3)nc(C)c2c1,-1,2,3,-17,70*
CCC(Sc1nc(C)cc(=O)[nH]1)C(=O)Nc1sc2c(c1C#N)CCCC2 (stereo unspecified),23*,8,4,-19,2
Cc1ccn2cc(C34CC5CC(CC(C5)C3)C4)nc2c1,1,4,-5,-7,21
Cc1csc(NC(=O)c2cc3c(C)nn(Cc4ccccc4Cl)c3s2)n1,0,-19,7,1,47*
O=C(Cc1c[nH]c2ccccc12)N1CCc2ccccc21,1,-29,-3,1,75*
CNC(=O)c1ccsc1NC(=O)c1ccccc1,0,21,19,-2,49*
O=C(N/N=C/C=C/c1ccccc1[N+](=O)[O-])c1cccnc1,-1,-5,15,-7,72*
Cc1cnc(NC(=O)c2ccc(-c3ccc([N+](=O)[O-])cc3)o2)s1,nt,nt,nt,nt,14
Cc1nc2cc3c(cc2c(C)c1C(=O)OC(C)C)OCO3,1,-21,1,-16,64*
Cc1ccc(NC(=O)CCN2CC(C)OC(C)C2)cc1 (stereo unspecified),0,-18,-3,4,-1
COc1ccc(S(=O)(=O)N2CCOCC2)cc1C(=O)N(C)CCOc1ccc(Cl)cc1,nt,nt,nt,nt,-2
CCCCNC(=O)CSc1nc2ccccc2c(=O)n1Cc1ccc2c(c1)OCO2,-1,2,11,-4,-1
COc1cc(OC)cc(C(=O)NNC(=O)c2cc(=O)[nH]c3ccccc23)c1,-1,0,0,nt,3
Cc1ncc(CN2CCC(N3CCC(C(=O)N4CCCC4)CC3)CC2)s1,-1,19,55*,2,3
O=C(O)c1ccc2c(c1)C(=O)N(CCC1=CCCCC1)C2=O,0,-19,2,-6,2
Cc1ccccc1NC(=O)c1ccc(-n2cncn2)nc1,0,12,-6,-8,121*
SMILES,HIF activator,PolyA inh,Platelet DG rel,p-CIP stab down,AHR act
O=C(CSc1nc2c([nH]c3ccccc32)c(=O)n1-c1ccccc1)NCC1CCCO1 (stereo unspecified),0,-6,17,10,26
NNc1nc2c(F)cccc2s1,3,-18,-40,4,67*
OCCC1CN(Cc2cn[nH]c2C2CCCCC2)CCN1C1CCCCC1 (stereo unspecified),0,6,0,-3,0
COc1ccccc1C1Nc2cccc3cccc(c23)N1,0,-7,-9,-3,60*
Cn1c(SCC(=O)NCCc2ccccc2)ncc(C(=O)Nc2ccccc2)c1=O,0,-6,15,nt,18
O=[N+]([O-])c1cccc(-c2nc(-c3ccccn3)no2)c1,-1,-10,13,-2,68*
C=CCc1cccc(CNc2ccc(S(=O)(=O)Nc3nccnc3OC)cc2)c1O,0,9,-4,-1,2
O=C(O)c1cc(N/N=C/C=C/c2ccccc2)ccc1Cl,4,-3,4,0,13
O=c1c2ccccc2[nH]c(=S)n1CCCn1ccnc1,0,9,3,-5,68*
Nc1ccccc1-c1nc2ccccc2s1,3,-11,4,4,57*
CN(CC(=O)Nc1cccc(F)c1)C(=O)/C=C/c1ccc2ccccc2n1,-6,8,2,1,17
COc1ccc(CN(C)C(=O)C2CCN(C(=O)Nc3ccccc3)CC2)cc1,0,-2,8,nt,-1
COCc1c(C#N)c(NCc2cc(OC)c(OC)c(OC)c2)nc(C)c1[N+](=O)[O-],0,-1,-7,-10,1
Cc1cccnc1CNC(=O)C1CCC(=O)N(CCc2cccc(F)c2)C1 (stereo unspecified),1,-35,0,-2,1
Cc1cc(C)c(C#N)c(Sc2ccccc2N)n1,0,-4,-9,-5,49*
COc1ccccc1NC(=O)NC1(C(=O)N2CCOCC2)CCCCC1,0,17,42,4,3
CN(C)CCNc1oc(-c2cccc(Cl)c2)nc1C#N,0,2,-3,-4,78*
O=C(NCc1nc2ccccc2[nH]1)c1ccccc1F,1,7,5,-9,20
CN(C)c1cccc(C(=O)Nc2nnc(Cc3ccccc3)s2)c1,2,21,10,-13,54*
CC(=O)c1c(N)[nH]c(-c2ccccc2)nc1=S,0,-2,-20,-2,62*
COc1ccc(-c2cc(N)n(CCC#N)n2)c(OC)c1,-3,-3,5,4,18
O=C(Nc1nccs1)c1cn2ccccc2n1,nt,2,14,-19,62*
CC(=O)Nc1ccc(NC(=O)CSc2ncc(C(=O)Nc3ccc(Cl)cc3)c(=O)n2C)cc1,1,9,9,nt,68*
O=c1cc(-c2ccc(F)cc2F)[nH]c2ccccc12,0,24,4,-18,2
NC(N)=Nc1nc(-c2ccccc2)c2ccccc2n1,0,-8,6,-4,68*
CC(C)(C)c1ccc(S(=O)(=O)N2CCC(NC(=O)c3ccco3)CC2)cc1,0,2,-8,-16,1
